Screens: PubChem, National Center for Advancing Translational Sciences (NCATS)
Most compounds without a hit are left out; they make up all but 9.4% or so of the library.
AMA1-RON2 inh: disrupts binding of P. falciparum AMA1 to RON2; AlphaScreen AMA1-biotinylated RON2 peptide binding; Potency, µM (highest dose often 58.2 µM), without a hit: at the top dose activity change, negative = inhibition, actives largely listed as inhibitors; hit rate 0.2% among 360,000;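 further: 0% = vehicle wells and -100% = peptide control; nearly all actives have a fitted effect of over 45% in size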
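AMA1 (3D7) with his tag at 25 nM final met compounds first, then biotinylated RON2 peptide at 25 nM; detection used donor plus acceptor beads, 10 µg/mL apiece, read by AlphaScreen after 30 min at room temperature.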
Pf growth 48h: inhibits P. falciparum growth in the first generation, 48 h | P. falciparum luciferase growth in erythrocytes, 48 h | Potency, µM (top dose mostly 28.7 µM), inactives show at the highest dose activity change, negative = inhibition, most hits filed as inhibitors | hit rate 5.9% among 310,000 | AID 504832; further: on the % scale 0 is the no-effect control and ±100 the full control effect
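Luciferase-expressing P. falciparum in infected erythrocytes (2% hematocrit, 0.1% parasitemia final) in RPMI 1640/0.5% Albumax were exposed to compound for 48 hours at 37 C, 5% CO2; growth read as luminescence.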
Pf growth 96h: P. falciparum growth inhibition at 96 hour, primary screen for plastid delayed-death inhibitors. P. falciparum luciferase reporter growth, 96 h. Potency, µM (series often up to 28.7 µM), for the others: at the highest dose activity change, negative = inhibition, actives largely listed as inhibitors. hit rate 6.9% among 320,000; further: on the % scale 0 is the no-effect control and ±100 the full control effect
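Compounds incubated with erythrocytes infected by luciferase-expressing P. falciparum (2% hematocrit, 0.05% parasitemia final) for 96 hours, 37 C in 5% CO2. Growth inhibition scored as decreased luciferase luminescence.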
SARS PLpro yeast: inhibitors of SARS-CoV papain-like protease in yeast; S. cerevisiae expressing SARS-CoV PLpro, growth rescue; Potency, µM (top dose mostly 32.9 µM), without a hit: at the highest dose activity, positive = growth rescue, hits mostly activators; hit rate 0.19% among 330,000; AID 485353; calls by dose curve; further: 0% is about no effect; nearly all actives have a fitted effect of over 55% in size
Active calls of the source: *; [ ] = remark or other dose. Unless noted, the call rests on the fitted dose curve; in most records, active means well fitted curve in the direction sought with a large enough effect; inconclusive means small, poorly fitted or top-dose-only effect, or another doubt; inactive means no such curve, though single readings can be large; an effect the other way counts as inactive or inconclusive. Potency means the concentration at half of the fitted maximal effect.

How did COc1ccc(C(=O)Nc2cccc(S(=O)(=O)N3CCCC3)c2)cc1S(=O)(=O)N1CCOCC1 do in these assays?
AMA1-RON2 inh: -12.7%; SARS PLpro yeast: -2.9%

How did C[n+]1ccc(-c2ccccc2)c2ccccc21 do in these assays?
AMA1-RON2 inh: 0.9%; Pf growth 48h: 1.04µM*; Pf growth 96h: inconclusive; SARS PLpro yeast: 0.2%

Results for C#CCOCCOCCOCCNc1nc(N2CCOCC2)nc(N2CCN(C(=O)CCCCCCCCCCNC(=O)[C@H]([C@@H](C)CC)n3cc(CCCCN=C(N)N)nn3)CC2)n1 ?
AMA1-RON2 inh: -14.2%; Pf growth 48h: 0.37µM*; Pf growth 96h: 0.522µM*; SARS PLpro yeast: 2.1%

How did CC(C)(C)C(=O)COC(=O)c1cc2ccccc2cc1O do in these assays?
AMA1-RON2 inh: -4.3%; Pf growth 48h: 50.0%; SARS PLpro yeast: 8.2%

Results for COc1ccc(C(=O)OCC(=O)NCC2CCCO2)c(F)c1 (centres undefined) ?
AMA1-RON2 inh: -5.5%; Pf growth 48h: 4.1%; Pf growth 96h: 9.2%; SARS PLpro yeast: 0.7%

How did COc1ccc(C(=O)Nc2ccc(C(=O)N3CCC(C)CC3)cc2)cc1OC do in these assays?
AMA1-RON2 inh: 4.6%; Pf growth 48h: inconclusive; Pf growth 96h: 2.62µM*; SARS PLpro yeast: -2.0%

Results for O=C(OCc1ccccc1)/C(=C/c1cccc2ccccc12)NC(=O)c1ccccc1 ?
AMA1-RON2 inh: -14.9%; Pf growth 48h: 6.57µM*; Pf growth 96h: inconclusive; SARS PLpro yeast: 22.2%

What do the screens show for `O=C(c1ccco1)N1CCN(C(=S)NC2CC3CCC2C3)CC1` (centres undefined)?
AMA1-RON2 inh: 4.9%; Pf growth 48h: -10.9%; Pf growth 96h: 11.4%; SARS PLpro yeast: -4.3%

What do the screens show for `Cc1ccc(C(=O)Nc2ccc(N3CCN(S(C)(=O)=O)CC3)cc2)cc1C`?
AMA1-RON2 inh: -10.0%; Pf growth 48h: 38.6%; Pf growth 96h: inconclusive; SARS PLpro yeast: 0.3%

How did O=C(COC(=O)c1cccc(Br)c1)NCCc1ccccc1 do in these assays?
AMA1-RON2 inh: -4.5%; Pf growth 48h: 1.6%; Pf growth 96h: 13.2%; SARS PLpro yeast: -28.8%

How did Cc1ccccc1-c1noc(CNC(=O)COc2ccccc2)n1 do in these assays?
AMA1-RON2 inh: -8.5%; Pf growth 48h: 7.8%; Pf growth 96h: inconclusive; SARS PLpro yeast: 1.3%

Results for CCOc1ccccc1NC(=O)c1cccc(NC(=O)CC(c2ccccc2)c2ccccc2)c1 ?
AMA1-RON2 inh: -9.0%; Pf growth 48h: inconclusive; Pf growth 96h: inconclusive; SARS PLpro yeast: 1.9%

What do the screens show for `O=C(NC1=NCCS1)NC12CC3CC(CC(C3)C1)C2`?
AMA1-RON2 inh: -2.4%; Pf growth 48h: -0.2%; Pf growth 96h: 1.17µM*; SARS PLpro yeast: -26.9%

What do the screens show for `Cc1cc2c(cc1S(=O)(=O)Nc1ccc(C(C)C)cc1)OCCN2C`?
Pf growth 48h: inconclusive; Pf growth 96h: 11.7µM*; SARS PLpro yeast: 5.3%

Results for CCC(C)n1cnc2c(c1=O)c1nc3ccccc3nc1n2Cc1ccc2c(c1)OCO2 (centres undefined) ?
Pf growth 48h: 3.7µM*; Pf growth 96h: inconclusive; SARS PLpro yeast: 2.5%

How did C/C(=N\NC(=O)c1cc(-c2ccccc2C)nc2ccccc12)c1cccnc1 do in these assays?
AMA1-RON2 inh: 27.5%; Pf growth 48h: 1.85µM*; Pf growth 96h: inconclusive; SARS PLpro yeast: -2.8%

How did O=C(N/N=C/C1=C(N2CCOCC2)C(=C\c2ccccc2)/CC1)Nc1ccccc1 do in these assays?
AMA1-RON2 inh: inconclusive; Pf growth 48h: 3.0%; Pf growth 96h: 42.4%; SARS PLpro yeast: 4.3%

How did Cn1c(/C=C/c2ccc(Cl)cc2Cl)c([N+](=O)[O-])c(=O)n(C)c1=O do in these assays?
AMA1-RON2 inh: 1.6%; Pf growth 48h: 4.65µM*; Pf growth 96h: 41.8%; SARS PLpro yeast: -1.6%

Results for C#CCOCCOCCOCCNc1nc(N2CCN(C(=O)[C@H]([C@@H](C)CC)n3cc(CCCN=C(N)N)nn3)CC2)nc(N2CCN(C(=O)[C@H](CCCCN)n3cc(CCCC)nn3)CC2)n1 ?
AMA1-RON2 inh: -11.1%; Pf growth 48h: inconclusive; Pf growth 96h: 11.7µM*; SARS PLpro yeast: -9.1%

What do the screens show for `CC1(C)C2CCC1(C)C(NC(=O)/C=C/c1ccccc1)C2` (centres undefined)?
AMA1-RON2 inh: 15.2%; Pf growth 48h: 7.38µM*; Pf growth 96h: -26.1%; SARS PLpro yeast: -33.8%

How did CCn1c(C)nc2cc(C(=O)N/N=C/c3ccccc3)ccc21 do in these assays?
AMA1-RON2 inh: -2.3%; Pf growth 48h: 203.8%; Pf growth 96h: 158.9%; SARS PLpro yeast: -3.6%

Results for COC(=O)[C@@]1(Cc2ccc(F)cc2)[C@H]2c3cc(C(=O)N(C)C)n(CCO)c3C[C@H]2CN1C(=O)c1ccccc1 ?
AMA1-RON2 inh: -2.6%

How did COc1cc2c(cc1N/C=C(\C#N)c1nc(-c3ccc(F)cc3)cs1)oc1ccccc12 do in these assays?
AMA1-RON2 inh: -1.6%; Pf growth 48h: 9.28µM*; Pf growth 96h: inconclusive; SARS PLpro yeast: 0.4%

What do the screens show for `CCOC(=O)N1CCN(C(=O)c2ccc(N(Cc3ccc(C)cc3)S(C)(=O)=O)cc2)CC1`?
AMA1-RON2 inh: -5.9%; Pf growth 48h: -1.4%; SARS PLpro yeast: 9.5%

Results for COc1ccc(CCNC(=O)c2cc(-c3ccc(C)cc3O)n[nH]2)cc1OC ?
AMA1-RON2 inh: 11.4%; Pf growth 96h: 7.38µM*; SARS PLpro yeast: 12.4%

How did CN(C)c1ccnc(Nc2ccc(O)cc2)c1C#N do in these assays?
AMA1-RON2 inh: -8.0%; Pf growth 48h: inconclusive; Pf growth 96h: 10.4µM*; SARS PLpro yeast: -1.4%

Results for CCOC(=O)N1CCC(NC(=O)c2ccccc2C(=O)O)CC1 ?
AMA1-RON2 inh: 0.4%; Pf growth 48h: 5.86µM*; Pf growth 96h: 0.0%; SARS PLpro yeast: 0.2%

What do the screens show for `Clc1nc(-c2cccnc2)nc2scc(-c3ccccc3)c12`?
AMA1-RON2 inh: 8.6%; Pf growth 48h: 11.7µM*; Pf growth 96h: 1.04µM*; SARS PLpro yeast: -48.5%

Results for COc1cc2c(cc1OC)CN(C(=O)CCc1c[nH]c3ccccc13)[C@H](C(=O)O)C2 ?
AMA1-RON2 inh: 9.4%; Pf growth 48h: -16.9%; Pf growth 96h: -18.6%; SARS PLpro yeast: 2.1%

What do the screens show for `O=c1[nH][nH]cc1C=Nc1ccc(Cl)cc1Cl`?
AMA1-RON2 inh: -1.7%; Pf growth 48h: inconclusive; Pf growth 96h: inconclusive; SARS PLpro yeast: -1.5%

What do the screens show for `C=CCN(c1ccccc1OC)S(=O)(=O)c1ccc(Cl)c(C(=O)Nc2ccc(N3CCOCC3)cc2)c1`?
AMA1-RON2 inh: -29.4%; Pf growth 48h: 5.86µM*; Pf growth 96h: 4.15µM*; SARS PLpro yeast: -0.2%

Results for COc1ccc(-n2c(Cc3cccn3C)nnc2SCC(=O)Nc2ccc(C)cc2C)cc1 ?
AMA1-RON2 inh: -3.9%; Pf growth 48h: inconclusive; Pf growth 96h: 5.8%; SARS PLpro yeast: 13.1%

What do the screens show for `COCCNC(=O)c1cc2cc3ccc(OC)cc3nc2o1`?
AMA1-RON2 inh: 13.4%; Pf growth 48h: 7.4%[0.00184 µM]; Pf growth 96h: 16.0%; SARS PLpro yeast: 6.4%

How did COc1ccc(NS(=O)(=O)c2ccc(S(=O)(=O)N3CCOCC3)cc2)cc1 do in these assays?
AMA1-RON2 inh: -7.9%; Pf growth 48h: -13.4%; Pf growth 96h: -16.3%; SARS PLpro yeast: 0.8%
